Assay results as given in PubChem BioAssay (Tox21).
Results filed as inconclusive are left out. Activity calls are given as the source filed them. Unless noted, the call rests on the fitted dose curve.

Experiment: qHTS assay to identify small molecule agonists of the hypoxia (HIF-1) signaling pathway (AID 1224846; active means well fitted activation curve with a large enough effect in the signal ratio in the repeat runs, not every such curve was filed as active; the % refers to the signal ratio)
Conditions: HRE-bla ME-180 cells, beta-lactamase ratio, 17 h; series mostly up to 76.8 µM; activation: at the top concentration
Summary of the method: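 Cell line: CellSensor HRE-bla ME-180; 2,000 cells/well; 0.5% dialyzed FBS; 5 h preincubation; DMSO compound pin transfer; 17 h, 37C, 5% CO2; CCF4-AM added; bla FRET signal scored for activation.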
On the % scale 0 is the no-effect control and ±100 the full control effect.

Structure (SMILES) | activation
CC(C)C(OC(=O)c1ccccc1)C(C)(C)COC(=O)c1ccccc1 (stereo not drawn) | 1.21% (inactive)
CC(C)(CCl)c1ccccc1 | 0.0605% (inactive)
c1cc[c]([Bi]([c]2ccccc2)[c]2ccccc2)cc1 | -0.0043% (inactive)

Experiment: qHTS assay to identify small molecule agonists of H2AX - cell viability counter screen (AID 1224847); further: nearly all actives have a fitted effect of over 30% in size; further: potency means the concentration at half of the fitted maximal effect;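 on activity change, negative = cytotoxicity: wild-type CHO-K1 cells; top concentration of the series differs between compounds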
Conditions: CHO-K1 viability, CellTiter-Glo luminescence, 3 h; series mostly up to 154 µM; activity change, negative = cytotoxicity: at the top concentration
Summary of the method: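 Cells plated first: CHO-K1, 1000 per well in 10% FBS medium, incubated overnight at 37C. Then 15-point compound titration added (final DMSO 0.76%) for 3 hr. Finally CellTiter-Glo added and luminescence read.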

Structure (SMILES) | activity change, negative = cytotoxicity | Potency
OCC1CC=CCC1 (stereo not drawn) | -3.17% (inactive) | –
Cc1c(C(=O)NN2CCCCC2)nn(-c2ccc(Cl)cc2Cl)c1-c1ccc(Cl)cc1 | -8.98% [at 70.9 µM] (inactive) | –
CC(CCO)CCc1ccccc1 (stereo not drawn) | -0.936% (inactive) | –
CCCc1c(OCCCOc2ccc(OCC(=O)O)cc2)ccc(C(C)=O)c1O | – | 101 µM (active)
CCC(=O)Oc1ccc(/C(CC)=C(\CC)c2ccc(OC(=O)CC)cc2)cc1 | -0.159% (inactive) | –
C[Si](NC1CCCCC1)(NC1CCCCC1)NC1CCCCC1 | -3.61% (inactive) | –
C[N+](C)(C)CCOC(N)=O | -4.13% [at 70.9 µM] (inactive) | –
O=C(N/N=C/c1ccc([N+](=O)[O-])o1)c1ccc(O)cc1 | 1.76% [at 70.9 µM] (inactive) | –
C=CC(C)(C)CC(=O)OC | 3.1% (inactive) | –
Brc1cc(-c2ccc(Br)c(Br)c2Br)cc(Br)c1Br | 2.57% [at 70.9 µM] (inactive) | –
CCCCCCCCCCCC(=O)[O][Sn]([CH2]CCC)([CH2]CCC)[O]C(=O)CCCCCCCCCCC | 11.3% [at 70.9 µM] (inactive) | –
CCC(C(=O)OCCN(CC)CC)c1ccccc1 (stereo not drawn) | 4.76% [at 70.9 µM] (inactive) | –
CCC1(C)CC(=O)NC1=O (stereo not drawn) | -5.31% [at 70.9 µM] (inactive) | –
CCCCN(CCCC)C(=S)SSC(=S)N(CCCC)CCCC | – | 112 µM (active)
Cc1cc(O)c(C(C)C)cc1Cl | – | 89.8 µM (active)
NC(=O)N(O)[C@@H]1COc2cc(OCc3ccccc3)ccc21 | -4.63% (inactive) | –
CN1CCCN=C1/C=C/c1cccs1 | 0.379% [at 70.9 µM] (inactive) | –
O=C(O)c1c(O)c(-c2ccccc2)nc2ccccc12 | 6.04% [at 70.9 µM] (inactive) | –
O=C(CCCCCCC(=O)Nc1ccccc1)NO | -0.565% [at 70.9 µM] (inactive) | –
Cc1ccnc2ccccc12 | 5.44% (inactive) | –
CO[C@@]12[C@H](COC(N)=O)C3=C(C(=O)C(C)=C(N)C3=O)N1C[C@@H]1N[C@@H]12 | 5.06% [at 70.9 µM] (inactive) | –
CC(C)(CCl)c1ccccc1 | 0.388% (inactive) | –
CC1C2CC(CC2C2CCCC(O)C2)C1(C)C (stereo not drawn) | – | 89.8 µM (active)
CC1=C(/C=C/C(C)=C\C=C\C(C)=C\C(=O)O)C(C)(C)CCC1 | 11.8% (inactive) | –

Experiment: qHTS assay to identify small molecule antagonists of the estrogen related receptor (ERR) signaling pathway from Tox21 library (AID 1224848; active means well fitted inhibition curve with a large enough effect in the repeat runs; further: nearly all actives have a fitted effect of over 50% in size; further: potency means the concentration at half of the fitted maximal effect)
Conditions: ERR reporter cell line, luciferase antagonist mode, 18 h; series mostly up to 92.4 µM; activity, negative = inhibition: at the top concentration
Summary of the method: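 Reading was by luminescence 30 min after ONE-Glo addition. Before that, ERR cells at 2,000 per well had rested 6 h at 37 C/5% CO2 and then received pin-tooled compounds in DMSO for 18 h at 37 C.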

Structure (SMILES) | Potency | activity, negative = inhibition
NC(=O)Cn1c(=O)cc(CCN2CCN(c3nccc4sccc34)CC2)c2ccc(F)cc21 | 54.5 µM (active) | –
Cc1nccn1-c1ccc(Sc2cccc(C3(C(N)=O)CCOCC3)c2)cc1 | 1.37 µM (active) | –
CCCc1c(OCCCOc2ccc(OCC(=O)O)cc2)ccc(C(C)=O)c1O | – | -13.6% (inactive)
O=C(N[C@@H](c1ccccc1)[C@@H]1CCCCN1)c1cccc(C(F)(F)F)c1Cl | 30.6 µM (active) | –
CCC(=O)Oc1ccc(/C(CC)=C(\CC)c2ccc(OC(=O)CC)cc2)cc1 | 27.3 µM (active) | –
CCOC(=O)[C@@H](C)Oc1ccc(Oc2nc3ccc(Cl)cc3o2)cc1 | 48.6 µM (active) | –
COCCOC(=O)C1=C(C)NC(C)=C(C(=O)OC/C=C/c2ccccc2)C1c1cccc([N+](=O)[O-])c1 (stereo not drawn) | 7.5 µM (active) | –
CCCCCCCCCCCC(=O)[O][Sn]([CH2]CCC)([CH2]CCC)[O]C(=O)CCCCCCCCCCC | – | -17.8% [at 42.5 µM] (inactive)
CCC(Cc1ccccc1)(C(=O)c1ccc(N2CCOCC2)cc1)N(C)C (stereo not drawn) | 17.2 µM (active) | –
CCCCC1C(=O)N(c2ccccc2)N(c2ccc(O)cc2)C1=O (stereo not drawn) | 21.1 µM (active) | –
Nc1ccc(Cl)cc1[N+](=O)[O-] | – | -1.08% (inactive)
CN1CCN(CCCN2c3ccccc3Sc3ccc(S(=O)(=O)N(C)C)cc32)CC1 | 26.6 µM (active) | –
CO[C@@]12[C@H](COC(N)=O)C3=C(C(=O)C(C)=C(N)C3=O)N1C[C@@H]1N[C@@H]12 | 8.41 µM (active) | –
Cc1cc(S(=O)(=O)O)ccc1N=Nc1c(O)ccc2ccccc12 | – | -3.83% (inactive)
c1cc[c]([Bi]([c]2ccccc2)[c]2ccccc2)cc1 | 61.1 µM (active) | –

Experiment: qHTS assay to identify small molecule agonists of the estrogen related receptor (ERR) signaling pathway from Tox21 library (AID 1224849); further: nearly all actives have a fitted effect of over 15% in size
Conditions: ERR reporter cell line, ONE-Glo luciferase, 18 h; at 92.4 µM (top of the series) unless noted
Summary of the method: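 ERR cells, 6 h pre-incubation 37 C/5% CO2; cpd in DMSO pinned; 18 h 37 C; ONE-Glo added, 30 min RT; luminescence read. Agonist mode, qHTS.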

Structure (SMILES) | activity change, positive = activation
NC(=O)Cn1c(=O)cc(CCN2CCN(c3nccc4sccc34)CC2)c2ccc(F)cc21 | -34.9% (inactive)
Cc1nccn1-c1ccc(Sc2cccc(C3(C(N)=O)CCOCC3)c2)cc1 | -58% (inactive)
CCCc1c(OCCCOc2ccc(OCC(=O)O)cc2)ccc(C(C)=O)c1O | -8.13% (inactive)
O=C(N[C@@H](c1ccccc1)[C@@H]1CCCCN1)c1cccc(C(F)(F)F)c1Cl | -38.1% (inactive)
CCC(=O)Oc1ccc(/C(CC)=C(\CC)c2ccc(OC(=O)CC)cc2)cc1 | -47.8% (inactive)
CCOC(=O)[C@@H](C)Oc1ccc(Oc2nc3ccc(Cl)cc3o2)cc1 | -39.1% (inactive)
COCCOC(=O)C1=C(C)NC(C)=C(C(=O)OC/C=C/c2ccccc2)C1c1cccc([N+](=O)[O-])c1 (stereo not drawn) | -61.8% [at 42.5 µM] (inactive)
CCCCCCCCCCCC(=O)[O][Sn]([CH2]CCC)([CH2]CCC)[O]C(=O)CCCCCCCCCCC | -11.3% [at 42.5 µM] (inactive)
CCC(Cc1ccccc1)(C(=O)c1ccc(N2CCOCC2)cc1)N(C)C (stereo not drawn) | -33.5% (inactive)
CCCCC1C(=O)N(c2ccccc2)N(c2ccc(O)cc2)C1=O (stereo not drawn) | -65.4% [at 42.5 µM] (inactive)
Nc1ccc(Cl)cc1[N+](=O)[O-] | -0.746% (inactive)
CN1CCN(CCCN2c3ccccc3Sc3ccc(S(=O)(=O)N(C)C)cc32)CC1 | -33.1% [at 42.5 µM] (inactive)
CC(C)c1nnc2ccc(-c3ocnc3-c3cc(F)ccc3F)cn12 | -31.4% (inactive)
CO[C@@]12[C@H](COC(N)=O)C3=C(C(=O)C(C)=C(N)C3=O)N1C[C@@H]1N[C@@H]12 | -55.2% [at 42.5 µM] (inactive)
Cc1cc(S(=O)(=O)O)ccc1N=Nc1c(O)ccc2ccccc12 | -1.94% (inactive)
c1cc[c]([Bi]([c]2ccccc2)[c]2ccccc2)cc1 | -40.9% (inactive)
